FLuc inh: blocks purified firefly luciferase enzyme activity; P08659; purified P. pyralis luciferase, luminescence, biochemical; Potency, µM (doses to about 115 µM), hits mostly inhibitors; actives 2.5% (n = 76,000); AID 1347043; also: nearly all actives have a fitted effect of over 65% in size
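Luminescence read by CCD imaging after purified firefly luciferase (10nM final) was added to substrate buffer holding 10uM D-luciferin and 10uM ATP, pH 7.5, pre-dosed with compound.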
NPR1 antag: antagonists of human natriuretic peptide receptor Npr1; Potency, µM (titrated, usually from 46.3 µM), inactives show at the top dose activity change, negative = inhibition, hits mostly inhibitors; actives 1.6% (n = 76,000); HEK293 hNpr1 GloSensor cGMP, ANP-stimulated luminescence; AID 1347048; calls by dose curve; also: nearly all actives have a fitted effect of over 60% in size
Target sequence (P16066 whole entry, looked up): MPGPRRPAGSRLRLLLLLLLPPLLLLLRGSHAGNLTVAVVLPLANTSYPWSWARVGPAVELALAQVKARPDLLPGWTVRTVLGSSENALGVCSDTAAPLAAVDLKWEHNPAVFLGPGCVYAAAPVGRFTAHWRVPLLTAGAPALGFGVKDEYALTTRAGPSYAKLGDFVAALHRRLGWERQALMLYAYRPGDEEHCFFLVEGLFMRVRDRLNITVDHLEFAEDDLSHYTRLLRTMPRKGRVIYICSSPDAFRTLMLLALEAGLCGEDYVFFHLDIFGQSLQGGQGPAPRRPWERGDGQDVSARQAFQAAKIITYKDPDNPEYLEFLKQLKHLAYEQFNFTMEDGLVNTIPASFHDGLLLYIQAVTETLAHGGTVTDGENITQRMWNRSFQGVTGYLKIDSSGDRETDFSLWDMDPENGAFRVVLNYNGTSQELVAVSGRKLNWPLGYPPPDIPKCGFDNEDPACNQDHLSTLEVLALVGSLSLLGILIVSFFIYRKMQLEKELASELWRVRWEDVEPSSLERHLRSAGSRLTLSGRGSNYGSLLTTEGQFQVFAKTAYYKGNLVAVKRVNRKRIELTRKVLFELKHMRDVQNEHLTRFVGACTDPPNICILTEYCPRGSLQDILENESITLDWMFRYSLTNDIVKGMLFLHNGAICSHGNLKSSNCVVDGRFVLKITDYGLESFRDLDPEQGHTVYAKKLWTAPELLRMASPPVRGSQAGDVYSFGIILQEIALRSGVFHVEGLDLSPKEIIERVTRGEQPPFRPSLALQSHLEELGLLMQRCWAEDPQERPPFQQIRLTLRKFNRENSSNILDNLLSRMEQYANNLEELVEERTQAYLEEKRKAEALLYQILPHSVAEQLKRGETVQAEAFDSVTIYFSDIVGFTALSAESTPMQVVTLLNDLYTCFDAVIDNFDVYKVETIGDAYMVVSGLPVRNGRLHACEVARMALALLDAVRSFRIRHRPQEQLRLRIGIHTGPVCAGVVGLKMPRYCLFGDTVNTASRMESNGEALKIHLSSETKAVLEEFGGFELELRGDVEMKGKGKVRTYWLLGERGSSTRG
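HEK293 cells stably expressing human Npr1 and cGMP GloSensor pGS-40F, loaded 2 h with 2% GloSensor reagent, given compound 30 min at room temperature. Luminescence read before and 20 min after 0.1 nM hNppA.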
NIH3T3 tox: cytotoxic compounds in NIH 3T3 cells. NIH 3T3 viability, CellTiter-Glo ATP luminescence, 48-72 h. Potency, µM (top dose mostly 96.7 µM), without a hit: at the top dose activity change, negative = cytotoxicity, hits mostly inhibitors. actives 4.3% (n = 94,000); also: nearly all actives have a fitted effect of over 55% in size
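Mouse fibroblast NIH 3T3 cells, 400 per well, received compound via pintool and were incubated for 48 or 72 hr prior to CellTiter-Glo ATP luminescence measurement.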
HEK293 tox: kills HEK 293 cells | HEK 293 viability, ATP luminescence (CellTiter-Glo), 48-72 h | Potency, µM (series often up to 115 µM), inactives show at the top dose activity change, negative = cytotoxicity, usual class: inhibitors | actives 6.6% (n = 94,000) | AID 1345083; also: nearly all actives have a fitted effect of over 60% in size
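250 HEK 293 cells/well; compound by pintool; incubated 48 or 72 hr at 37 degree Celsius; CellTiter-Glo added, 10 min RT, luminescence imaged.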
* = called active by the depositor; i = inactive; u = inconclusive; x = no result shown; [ ] = remark or other dose. Only some compounds are listed: those with a hit (about 11% of all), similar ones and a draw of the others. Unless noted, calls follow the shape of the dose curve; as a rule, active = well fitted curve in the direction sought with a large enough effect; inconclusive = small, poorly fitted or top-dose-only effect, or another doubt; inactive = no such curve, though single readings can be large; an effect the other way counts as inactive or inconclusive. % is scaled to controls: 0 for no effect and ±100 for the full control effect; potency is read from the fitted curve at half-maximal effect.

SMILES	FLuc inh	NPR1 antag	NIH3T3 tox	HEK293 tox
CSc1ccc(-c2ccc(=O)n3c2[C@@H]2C[C@@H](CN(S(=O)(=O)c4cccs4)C2)C3)cc1	i	-2.4%	-6.8%	u
COc1ccc(-c2cc([C@H]3CN4CC[C@H]3C[C@@H]4CNC(=O)COc3ccccc3)n(C)n2)cc1	i	-26.5%	u	u
Cn1nc(-c2ccc3ccccc3c2)cc1[C@H]1CN2CC[C@H]1C[C@@H]2CNC(=O)Nc1ccccc1	i	0.2%	20µM*	u
Cn1nc(-c2ccc3ccccc3c2)cc1[C@H]1CN2CC[C@H]1C[C@@H]2CNC(=O)Nc1cccc(C#N)c1	i	3.8%	44.7µM*	u
Cn1nc(-c2ccc3ccccc3c2)cc1[C@H]1CN2CC[C@H]1C[C@@H]2COC(=O)Nc1cccc(C(F)(F)F)c1	i	3.9%	u	79.4µM*
O=C(Cc1ccc(F)cc1)N1CCN(CCn2nc3n(c2=O)CCCC3)CC1	x	x	-12.4%	-2.9%
COc1cc2c(cc1OC1CCCC1)NC(=O)C21CCN(Cc2nccs2)CC1	i	-3.7%[70.6 µM]	u	100µM*
COc1ccc(-c2cc([C@H]3CN4CC[C@H]3C[C@@H]4CNC(=O)Nc3cccc4ccccc34)n(C)n2)cc1OC	i	2.8%	u	44.7µM*
Cn1nc(-c2cccs2)cc1[C@H]1CN2CC[C@H]1C[C@@H]2CNS(=O)(=O)c1ccccc1	i	3.2%	u	-26.2%
COc1cc2c(cc1Oc1ccccc1)NC(=O)C21CCN(c2ncc(C(C)C)cn2)CC1	i	6.9%	u	u
Cc1noc(C)c1CCN1CCC2(C1)C(=O)N(C)C(=O)N2C (configuration not stated)	x	x	-11.2%	2.8%
Cn1nc(C2CCCC2)cc1[C@H]1CN2CC[C@H]1C[C@@H]2CNC(=O)Nc1ccccc1	i	5.7%[70.6 µM]	u	100µM*
COc1ccc(-c2cc([C@H]3CN4CC[C@H]3C[C@@H]4COC(=O)Nc3ccccc3)n(C)n2)cc1	i	-6.5%	20µM*	u
CCOC(=O)[C@@H]1[C@H]2c3ccccc3N(CCOC)C(=O)[C@H]2N(C(=O)CC(C)C)[C@@H]1c1ccccc1	x	x	u	39.8µM*
COc1cc2c(cc1Oc1ccccc1)NC(=O)C21CCN(Cc2ccccc2)CC1	i	u	28.2µM*	28.2µM*
CC(C)NC(=O)OC[C@H]1C[C@@H]2CCN1C[C@@H]2c1cc(-c2ccc(F)cc2)nn1C	i	-2.2%[70.6 µM]	u	112µM*
COc1ccc(-c2cc([C@H]3CN4CC[C@H]3C[C@@H]4CNC(=O)NC3CCCCC3)n(C)n2)cc1	i	-1.4%	89.1µM*	u
COCCNC(=O)N1CCC2(C1)C(=O)N(C)c1ccc(OC)cc12 (configuration not stated)	i	-1.7%	4.8%	0.7%
CC(C)NC(=O)NC[C@H]1C[C@@H]2CCN1C[C@@H]2c1cc(C2CCCC2)nn1C	i	-0.3%[70.6 µM]	u	-9.1%[172 µM]
C#C[C@H]1CN2CC[C@H]1C[C@@H]2COC(=O)Nc1ccc(OC(F)(F)F)cc1	i	u	39.8µM*	u
O=c1ccc(-c2ccccc2)c2n1C[C@H]1C[C@@H]2CN(Cc2ccc(CO)o2)C1	i	-0.4%[70.6 µM]	-11.1%[174 µM]	-12.4%[172 µM]
COc1cncc(CN2CCC3(CC2)C(=O)Nc2cc(Oc4ccccc4)c(OC)cc23)c1	i	-26.5%	u	35.5µM*
CC(C)S(=O)(=O)N1CC[C@@H]2COCCN(C)[C@@H]2C1	i	-0.5%	2.4%	-2.1%
Cn1nc(-c2cccs2)cc1[C@H]1CN2CC[C@H]1C[C@@H]2COC(=O)Nc1ccccc1	i	-16.0%[70.6 µM]	35.5µM*	44.7µM*
CCOCCCNC(=O)N1[C@H]2CC[C@@H]1c1cnc(-c3ccc(F)cc3)nc1C2	i	u	u	u
SMILES	FLuc inh	NPR1 antag	NIH3T3 tox	HEK293 tox
CCOC(=O)[C@H]1CN(C(=O)c2ccccc2)[C@]2(C)C(=O)N(CC3CC3)c3ccccc3[C@H]12	x	x	-25.5%[46.1 µM]	u
COc1cc2c(cc1OC1CCCC1)NC(=O)C21CCN(Cc2ccccc2O)CC1	i	-20.4%[70.6 µM]	22.4µM*	39.8µM*
COc1ccc(CC(=O)N2CCCN(CCn3nc4n(c3=O)CCCC4)CC2)cc1	x	x	-24.9%	-1.9%
Cc1ccccc1-c1ccc2n(c1=O)C[C@H]1C[C@@H]2CN(C(=O)c2cnccn2)C1	i	0.5%[70.6 µM]	-0.8%[174 µM]	89.1µM*
CCNC(=O)NC[C@H]1C[C@@H]2CCN1C[C@@H]2c1cc(C2CCCCC2)nn1C	i	-2.6%[70.6 µM]	u	u
CCNC(=O)NC[C@H]1C[C@@H]2CCN1C[C@@H]2c1cc(-c2ccc3ccccc3c2)nn1C	i	1.9%[70.6 µM]	31.6µM*	39.8µM*
CCn1cc(CN2CCN(C(=O)Cc3c(C)noc3C)CC2)ccc1=O	i	-3.2%	-21.1%	u
O=C(c1cnccn1)N1C[C@@H]2C[C@H](C1)c1ccc(-c3cccc(C(F)(F)F)c3)c(=O)n1C2	i	6.1%	-4.8%	-12.3%
CC(=O)NC[C@H]1C[C@@H]2CCN1C[C@@H]2c1cc(-c2cccs2)nn1C	i	1.9%[70.6 µM]	u	-5.3%[172 µM]
COc1cc2c(cc1Oc1ccccc1)NC(=O)C21CCN(c2ncccn2)CC1	i	-30.3%[70.6 µM]	79.4µM*	u
Cc1nc(-c2ccco2)cc([C@H]2CN3CC[C@H]2C[C@@H]3CNS(=O)(=O)c2cccs2)n1	i	3.4%	u	u
COc1ccc(-c2cc([C@H]3CN4CC[C@H]3C[C@@H]4COC(=O)Nc3ccc(C(C)C)cc3)n(C)n2)cc1OC	i	0.2%	u	u
Cc1ccccc1C(=O)N1CCC2(CC1)c1nccn1-c1ccccc1CN2CC(C)C	i	-25.7%	u	44.7µM*
CCN1CCCC12Cc1ccccc1CN(C(=O)Cc1ccccc1)C2 (configuration not stated)	x	x	-4.2%	-27.3%
COc1ccc2c(c1)C1(CCN(C(=O)Nc3ccc(OC)c(OC)c3)C1)C(=O)N2 (configuration not stated)	i	-1.3%	i	2.6%
Cc1nc(-c2cccs2)cc([C@H]2CN3CC[C@H]2C[C@@H]3COC(=O)Nc2cccc(C(F)(F)F)c2)n1	i	u	u	11.2µM*
Cc1ccc(C(=O)NC[C@H]2C[C@@H]3CCN2C[C@@H]3c2cc(-c3ccc(F)cc3)nn2C)cc1	i	-27.3%[70.6 µM]	25.1µM*	25.1µM*
CCCNC(=O)OC[C@H]1C[C@@H]2CCN1C[C@@H]2c1cc(-c2cccs2)nc(C)n1	i	0.2%[70.6 µM]	u	112µM*
CCCNC(=O)OC[C@H]1C[C@@H]2CCN1C[C@@H]2c1cc(-c2ccc3ccccc3c2)nn1C	i	-10.2%[70.6 µM]	31.6µM*	63.1µM*
O=C(Nc1ccc2n(c1=O)C[C@H]1C[C@@H]2CN(C(=O)COc2ccccc2)C1)c1cccs1	i	-5.7%	u	u

Compound activity: PubChem BioAssay, National Center for Advancing Translational Sciences (NCATS)
